# Test results taken from PubChem BioAssay (EPA / NIEHS).
# “And” between values parts separate entries of the source, which are not always exact repeats. Equal values may be shown once. Records with an inconclusive call do not appear. The source made the active and inactive calls. The calls were made as follows: active = hit-call score of the fitted dose curve at least 0.9, where 1 is the maximum; inconclusive = response in the unintended direction; inactive = score below 0.9.
# Test system: turtle Thyroid Hormone Receptor, alpha (TRa), gene 101949057
# Experiment: ATG_trTRa_XSP2: Attagene TRANS-FACTORIAL Multi-Species (XSP1) HepG2 Assay for turtle Thyroid Hormone Receptor, alpha (TRa) (AID 2283834);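 also: hits raise reporter mRNA over the DMSO baseline so AC50 marks activators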
# Description: ATG_XSP2_multi-species_TRANS is a cell-based, multiplexed assay created by modifying the existing Attagene TRANS-FACTORIAL system to include a panel of nuclear receptors from some or all the following species: human (Homo sapiens), mouse (Mus musculus), frog (Xenopus laevis), zebrafish (Danio rerio), chicken (Gallus gallus), and turtle (Chrysemys picta). The ECOTOX-FACTORIAL format uses HepG2, a human liver cell line, with measurements taken at 24 hours after chemical dosing in a 24-well plate. Xsp2 included 3 nM 6-alpha-fluorotestosterone and 1.5 nM norgestrel to stimulate the androgen receptor.ATG_trTRa_XSP2 is one of 29 assay components measured or calculated from the ATG_XSP2_multi-species_TRANS assay. It is designed to make measurements of mRNA induction, a form of inducible reporter, as detected with fluorescence intensity signals by Reverse transcription polymerase chain reaction (RT-PCR) and Capillary electrophoresis technology.The assay endpoint ATG_trTRa_XSP2 was analyzed in the positive analysis fitting direction relative to DMSO as the negative control and baseline of activity. Using a type of inducible reporter, measures of mRNA for gain-of-signal activity can be used to understand the reporter gene at the transcription factor-level as they relate to the gene TR. Furthermore, this assay endpoint can be referred to as a primary readout, because this assay has produced multiple assay endpoints where this one serves a reporter gene function. To generalize the intended target to other relatable targets, this assay endpoint is annotated to the nuclear receptor intended target family, where the subfamily is non-steroidal.
# Human liver HepG2 cells are transiently transfected with multiple reporter transcription units (MRTUs) in 6-well plates using FuGene 6 reagent (Roche; 3 ml FuGene/1 mg DNA). The MRTU constructs are regulated by a cis-regulating element (promoter). […] A major difference between the CIS and TRANS system is that in CIS activities of endogenous TFs are measured, whereas the TRANS assay evaluates changes in activities of exogenous, chimeric NR-Gal4 proteins. […] At the end of 24 hour incubation, total RNA was isolated using TriZol reagent (Invitrogen). The isolated RNA is then reverse-transcribed using oligo(dT) primer and Mo-MLV reverse transcriptase (Invitrogen) with DNAse I (Ambion) treatment for 30 min. The one-tenth of the produced cDNA was amplified by PCR using Taq DNA polymerase (Invitrogen) and two reporter sequence-specific primers. The PCR products were fluorescently labeled by primer extension with 6-arboxyfluorescein (6-FAM) 5'-labeled reporter sequence-specific primer (2 min at 95 C, 20 s at 68 C and 10 min at 72 C) and these products were digested with 5U of HpaI (New England Biolabs) for 2h at 37 C. The fragments were purified using Qiaquick PCR columns (Qiagen), analyzed on an ABI 3130xL genetic analyzer (Applied Biosystems) with peak positions identified by using a set of X-rhodamine (ROX)-labeled MapMarker1000 molecular weight standards (BioVentures). The raw capillary electrophoresis data was processed using Attagraph software (Attagene).
Structure (SMILES),outcome,AC50
CC(C)(c1ccc(O)cc1)c1ccc(O)cc1,inactive,
CCN(Cc1c(F)cccc1Cl)c1c([N+](=O)[O-])cc(C(F)(F)F)cc1[N+](=O)[O-],inactive,
CN(C)C(=O)Nc1ccc(Cl)c(Cl)c1,inactive,
CC(C)CCCCCCc1ccc(O)cc1,inactive,
C#C[C@]1(O)CC[C@H]2[C@@H]3CCC4=CC(=O)CC[C@@H]4[C@H]3CC[C@@]21CC,inactive,
CC1(C)C(C=C(Cl)Cl)C1C(=O)OCc1cccc(Oc2ccccc2)c1 (configuration not stated),inactive,
CC(=O)S[C@@H]1CC2=CC(=O)CC[C@]2(C)[C@H]2CC[C@@]3(C)[C@@H](CC[C@@]34CCC(=O)O4)[C@H]12,inactive,
CCCCC(CC)CN1C(=O)C2C3C=CC(C3)C2C1=O (configuration not stated),inactive,
CSC(=O)c1cccc2nnsc12,inactive,
O=C(c1ccc(O)cc1O)c1ccc(O)cc1O,inactive,
Oc1ccc(C(c2ccc(O)cc2)C(Cl)(Cl)Cl)cc1,inactive,
N[C@@H](Cc1cc(I)c(Oc2ccc(O)c(I)c2)c(I)c1)C(=O)O,,0.636 nM (active) and 73.3 nM (active)
